Only some compounds are listed: those with a hit (about 4.7% of all), similar ones and a draw of the others.
LMP1 NFkB inh – inhibitors of Epstein-Barr LMP1-induced NF-kappaB reporter; LMP1-induced NF-kappaB luciferase reporter cells, luminescence; inhibition, % at 12.5 µM; 350,000 tested, 0.69% active; in the data active = inhibition above about 41%; inconclusive = no clear call, values can overlap the other calls;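 also: 0% = neutral control wells and 100% = reference inhibitor control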
HSP90 inh – blocks HSP90-mediated luciferase refolding in reticulocyte lysate | Rabbit reticulocyte lysate, luciferase refolding luminescence, 3 h | inhibition, % at 5.6 µM | 290,000 tested, 0.91% active;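 active = inhibition above the screen-wide mean plus 3 SD, computed separately per campaign, cut at about 16% in these data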;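 also: 0% = DMSO wells and 100% = 60 µM geldanamycin wells; inhibitors lower the luminescence because luciferase stays unfolded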
TWEAK Fn14 block – blocks TWEAK-Fn14 interaction in a reporter cell assay. TWEAK-stimulated Fn14 reporter cells, luciferase luminescence, 8 h. inhibition, % at 10 µM. 360,000 tested, 2% active; in the data active = inhibition above about 50%
TROY signal inh – blocks TROY-dependent signaling in reporter cells. inhibition, % at 10 µM. Q293 LMP1-TROYcd NF-kB luciferase reporter, 4 h. 360,000 tested, 0.98% active;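 active = compounds whose plate-normalised and pattern-corrected inhibition of the luciferase reporter signal at the single screening dose is 50% or more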
HSF1 inhib – HSF1 inhibition; NIH3T3-HGL HSE-luciferase, MG132-induced, luminescence 8 h; hits give low values; activity change, negative = inhibition, % at 7.5 µM (by protocol); 300,000 tested, 0.77% active;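 active = more than half of replicate wells show activity change below -50%, luminescence cut by over half; inconclusive = some wells, but at most half, below -50%; inactive = no replicate well below -50%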;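 also: luciferase reports HSF-1 transcriptional activity via heat shock element; 0% = median of DMSO wells and -100% = zero luminescence signal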
HSF-1 act – increases HSF-1 driven luciferase reporter signal; NIH3T3-HGL HSF-1 luciferase reporter, MG132, 8 h; 100% = twice DMSO control signal; activation, % at 9 µM; 300,000 tested, 1.7% active;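 active = mean replicate activation of at least 50% with a set share of replicates each reaching 50%; inconclusive = only one of those two conditions met; inactive = mean below 50% and too few replicates reaching it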;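 also: 0% = median of the neutral control wells and 100% = twice that signal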
HSP90 confirm – confirmation of HSP90 inhibitors | inhibition, % at 5.9 µM | AID 1846 | 2,300 tested, 64% active | shares compounds with HSP90 inh | rabbit reticulocyte lysate, luciferase refolding luminescence, 3 h; in the data active = inhibition above about 18%;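 also: 0% = vehicle wells and 100% = reference inhibitor wells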
luciferase ctr – blocks native firefly luciferase in HSP90 counter-screen. shares compounds with HSP90 inh. purified native firefly luciferase, luminescence. inhibition, % at 5.9 µM. 2,300 tested, 48% active. AID 1847;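 active = inhibition above the mean inhibition of all tested sample wells plus 3 SD, cut at about 10% in these data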;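 also: 0% = DMSO with luciferase and 100% = wells lacking luciferase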
Target sequence (P08659 whole entry, looked up): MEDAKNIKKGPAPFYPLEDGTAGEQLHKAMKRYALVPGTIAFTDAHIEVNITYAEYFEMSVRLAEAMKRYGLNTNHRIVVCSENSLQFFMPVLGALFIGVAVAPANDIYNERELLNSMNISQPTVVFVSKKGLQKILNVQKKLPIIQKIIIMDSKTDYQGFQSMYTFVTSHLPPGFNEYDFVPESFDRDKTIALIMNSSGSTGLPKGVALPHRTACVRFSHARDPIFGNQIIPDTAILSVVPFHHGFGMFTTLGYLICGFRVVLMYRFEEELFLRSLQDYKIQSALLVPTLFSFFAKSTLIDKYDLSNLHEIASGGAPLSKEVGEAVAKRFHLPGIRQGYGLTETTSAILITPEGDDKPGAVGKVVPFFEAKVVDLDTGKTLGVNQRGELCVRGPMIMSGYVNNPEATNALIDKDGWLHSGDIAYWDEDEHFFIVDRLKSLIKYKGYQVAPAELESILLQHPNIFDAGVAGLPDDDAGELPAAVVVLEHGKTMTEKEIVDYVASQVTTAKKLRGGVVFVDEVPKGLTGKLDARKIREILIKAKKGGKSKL
* hit, by the source's call; ? = inconclusive; . = not tested or not shown.

SMILES | LMP1 NFkB inh | HSP90 inh | TWEAK Fn14 block | TROY signal inh | HSF1 inhib | HSF-1 act | HSP90 confirm | luciferase ctr
CCCS(=O)(=O)NC(=O)C1(C)CCCN(C(=O)CCc2cccs2)C1 (stereo not given) | . | . | -2 | 1 | . | . | . | .
COc1cc(CC(=O)N2CCc3ccccc32)cc(OC)c1OC | 2 | -1 | 10 | 15 | -5 | 23 | . | .
Cc1cc(CN2CCCCC2)oc1C(=O)O | -4 | -3 | 6 | 5 | . | . | . | .
Cc1ccc(C)c(N(CC(=O)Nc2cc(Cl)ccc2Oc2ccccc2)S(C)(=O)=O)c1 | -20 | 4 | 27 | -7 | 3 | 16 | . | .
C=CCN1C(=O)/C(=C\c2ccc(Cl)cc2)N=C1SCC(=O)NCCC | 4 | -1 | -17 | -16 | 1 | 5 | . | .
CC(=O)N(/N=C1\Sc2ccccc2C1=O)c1ccccc1C | -41 | 35* | 19 | -47 | 17 | 26 | 74* | -26
CCN(CC)S(=O)(=O)c1ccc(C)c(NC(=O)CN(C)C)c1 | 0 | 49* | 16 | 53* | 3 | 10 | -4 | -5
CCO[C@H]1OC(C(=O)N2CCN(C)CC2)=C[C@@H](c2csc3ccccc23)[C@@H]1CCCO | 6 | 18* | 3 | -6 | 1 | -1 | -4 | -6
COc1ccc2nc(NC(=O)c3ccco3)sc2c1 | 16 | 41* | 81* | 35 | -11 | 1 | 58* | 56*
N=c1c(C(=O)NCc2ccccc2)cc2c(=O)n3ccccc3nc2n1Cc1ccco1 | 1 | -2 | 42 | -4 | 4 | 14 | . | .
CCOc1ccc(NC(=O)Nc2cccc(C(=O)O)c2)cc1 | 81* | 89* | 23 | -53 | -72* | -76 | 90* | 85*
CCOC(=O)c1sc(N)nc1-c1ccccc1 | -5 | 1 | 0 | 7 | -26 | -41 | . | .
CCCCNc1ncnc2c1nnn2Cc1ccccc1Cl | 2 | 2 | 11 | -1 | -4 | -19 | . | .
Cc1ccnc(SCC(=O)N2CCN(c3ccccc3)CC2)n1 | 0 | 0 | -1 | 9 | -10 | -3 | . | .
CCCS(=O)(=O)NC(=O)C1(C)CCN(C(=O)c2c(-c3ccccc3)noc2C)C1 (stereo not given) | . | . | -23 | -6 | . | . | . | .
CC(C)(C)OC(=O)N1CCC(C(=O)Nc2ccc(C(=O)NCc3ccccc3)cc2)CC1 | 0 | . | 7 | 20 | . | . | . | .
CSc1cccc(NC(=O)CN(C)S(=O)(=O)c2ccc(F)cc2)c1 | -8 | -5 | -5 | -28 | -6 | -4 | . | .
O=C(CNC(=O)c1cccc(-n2cccc2)c1)Nc1ccccc1Br | 2 | . | -25 | -17 | . | . | . | .
Fc1cccc(Cl)c1C1Nc2cccc3cccc(c23)N1 | -4 | 19* | 27 | 6 | -4 | 0 | -2 | -5
CC1=C(CC(=O)c2ccccc2)C(=O)c2ccccc2C1=O | -25 | 17* | 54* | 68* | -8 | -28 | 10 | -11
COc1ccc(-c2cc(C(F)(F)F)n3nc(C(=O)N4CCOCC4)nc3n2)cc1 | 44* | 0 | -14 | 2 | . | . | . | .
CCOc1ccc(C(=O)Nc2ccc3c(c2)OCCO3)cc1 | 4 | 22* | 35 | -2 | 69 | 118* | 37* | 16*
Cc1ccccc1-c1ccc(=O)n(CC(=O)Nc2ccc(N3CCOCC3)cc2)n1 | 2 | 43* | -1 | -14 | 14 | 25 | 0 | -5
O=C(c1cccs1)c1c[nH]cc1-c1ccccc1 | . | . | 7 | -20 | 3 | 4 | . | .
COc1ccccc1Nc1nnc(SCC2CCCCO2)s1 (stereo not given) | 37 | 32* | 65* | 29 | 0 | 22 | 38* | 39*
SMILES | LMP1 NFkB inh | HSP90 inh | TWEAK Fn14 block | TROY signal inh | HSF1 inhib | HSF-1 act | HSP90 confirm | luciferase ctr
Cn1cccc1C(=O)NCCc1ccccc1 | 8 | 19* | 56* | -10 | 9 | 22 | 39* | 26*
Cc1ccc(NC2=Nc3ccccc3CS2)cc1 | -32 | 26* | 74* | 32 | -11 | 6 | 48* | 43*
COc1ccc(/C=N/N=C2/NC(=O)CC(C(=O)O)S2)cc1 (stereo not given) | 4 | 23* | -9 | 7 | 4 | -4 | 36* | -15
O=C(Nc1nccs1)c1cn2ccccc2n1 | 19 | 33* | 34 | 6 | . | . | 54* | 43*
Cc1ccc(-c2nnc(SCC(=O)Nc3ccccc3F)o2)cc1 | 79* | 54* | 86* | 78* | -54* | -60 | 31* | 29*
Cc1ccccc1Cn1nnc(-c2cccc(C(=O)O)c2)n1 | 3 | 38* | 4 | -86 | -7 | -18 | 54* | 66*
C[C@@H]1CN([C@H](C)CO)C(=O)c2cc(Br)cnc2O[C@@H]1CN(C)Cc1ccc(F)cc1 | -1 | . | 14 | -15 | . | . | . | .
CC1CCc2nc(NC(=O)C3COc4ccccc4O3)sc2C1 (stereo not given) | 40 | 57* | 96* | 82* | -71* | -75 | 72* | 66*
C=CCn1c(C)cc(C(=O)CN2NS(=O)(=O)c3ccccc3C2=O)c1C | -27 | 35* | 40 | 69* | . | . | 36* | 12*
CCc1nc2ccc(C(=O)Nc3ccc(NC(C)=O)cc3)cn2c1N(C)CCCc1ccccc1 | . | . | -4 | 13 | . | . | . | .
COCCn1c(C)cc(C(=O)CSc2nnc(C)s2)c1C | 74* | 48* | 91* | 13 | -56* | -62 | 80* | 72*
O=C(NCc1ccccc1Cl)c1ccc2sc([C@@H]3O[C@H](CO)[C@H](O)[C@H](O)[C@H]3O)nc2c1 | . | . | -3 | 5 | . | . | . | .
COCCNC(=S)NNc1cccc(C(=O)O)c1 | -2 | 18* | -9 | -47 | -4 | -2 | 9 | 7
CC(=O)Oc1ccc(/C=C/c2nc3ccccc3c(=O)o2)cc1 | 36 | 28* | 79* | 50* | 1 | 5 | 32* | -13
O=c1oc(Nc2cccc(F)c2)nc2ccccc12 | -16 | 18* | 34 | -11 | 13 | 12 | 2 | -14
O=C(CCCN1C(=O)/C(=C/c2cccs2)SC1=S)NNC(=O)c1ccncc1 | 14 | 2 | 5 | -25 | . | . | . | .
CC1=CC2=NC(=O)/C(=C\c3cccn3CCOc3cccc(C)c3)C(=N)N2O1 | 9 | -1 | 7 | -5 | -2 | -11 | . | .
O=C1NC[C@H](Cc2ccccc2)N(C[C@@H]2CCCN2C[C@H](Cc2ccc(O)cc2)N2C[C@H](Cc3ccccc3)N(CCc3ccccc3)C(=O)C2=O)C1=O | . | . | 11 | 0 | . | . | . | .
O=C(CNC(=O)c1ccc(Cl)cc1)OCC(=O)N1CCCC1 | 2 | 19* | -6 | 13 | 3 | -6 | -4 | -8

Screens from PubChem.
